# According to PubChem BioAssay:
# The source made the active and inactive calls.
# Biological target: NADPH oxidase 4 (Homo sapiens) (UniProt Q9NPH5)
# Experiment: NOX4-dependent H2O2 signal modulators, primary screen, NOX inhibitor project, cell-based, HEK293-NOX4, tetracycline-induced, Amplex Red fluorescence (AID 1160)
# Conditions: 45 min, higher = more signal, called active from +8 up or from −8 down
# Chain of NADPH oxidase 4 (Homo sapiens) (Q9NPH5 whole entry, looked up): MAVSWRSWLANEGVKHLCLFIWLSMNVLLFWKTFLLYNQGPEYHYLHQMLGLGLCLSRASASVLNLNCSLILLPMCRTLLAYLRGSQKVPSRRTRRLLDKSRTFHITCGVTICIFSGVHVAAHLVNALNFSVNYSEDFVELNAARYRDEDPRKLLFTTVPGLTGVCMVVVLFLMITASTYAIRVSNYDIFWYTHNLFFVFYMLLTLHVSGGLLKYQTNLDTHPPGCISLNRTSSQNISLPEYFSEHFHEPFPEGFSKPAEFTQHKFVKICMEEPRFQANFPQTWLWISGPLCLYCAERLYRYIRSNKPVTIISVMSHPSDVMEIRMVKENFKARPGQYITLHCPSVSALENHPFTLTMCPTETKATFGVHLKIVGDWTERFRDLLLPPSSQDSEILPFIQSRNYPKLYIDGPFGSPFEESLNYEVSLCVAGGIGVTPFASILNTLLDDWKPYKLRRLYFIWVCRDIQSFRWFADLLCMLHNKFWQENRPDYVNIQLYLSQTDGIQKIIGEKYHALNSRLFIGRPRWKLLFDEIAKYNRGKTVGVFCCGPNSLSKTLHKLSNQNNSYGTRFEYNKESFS
row,Compound,z-score
1,CC(C)N1C(=O)[C@@]2(c3ccc([N+](=O)[O-])cc3)CC(=O)N(CC34CC5CC(CC(C5)C3)C4)[C@@H]2c2ccc(CO)cc21,-0.0646 (inactive)
2,COC(=O)[C@@]1(Cc2ccccc2)N=C(c2ccc(OCCCO)cc2)O[C@H]1c1ccccc1N=[N+]=[N-],0.373 (inactive)
3,N#Cc1ccc(NN2C(C(O)c3ccc([N+](=O)[O-])cc3)C=CC3C(=O)N(c4ccccc4)C(=O)C32)cc1 (centres undefined),-4.95 (inactive)
4,[N-]=[N+]=Nc1ccccc1[C@@H]1OC(c2ccc(OCCCO)cc2)=N[C@]1(CCS(=O)(=O)c1ccccc1)C(=O)N1CCOCC1,1.47 (inactive)
5,O=C(O)[C@H]1C[C@H]2C(=O)NCC(=O)N2[C@H]1c1ccc(O)cc1,-1.12 (inactive)
6,O=c1cccc(CCc2ccccc2)o1,0.12 (inactive)
7,CCN(CC)c1ccc(N2CC=CC34O[C@@H]5C=CCCOC(=O)C5[C@H]3C(=O)N(CCCCCO)[C@@H]4C2=O)cc1 (some centres undefined),0.604 (inactive)
8,COCCCNC(=O)[C@@]1(c2ccc([N+](=O)[O-])cc2)CC(=O)N(CC23CC4CC(CC(C4)C2)C3)[C@@H]1c1ccc(CO)cc1,-1.44 (inactive)
9,[N-]=[N+]=NCc1ccccc1C[C@]1(C(=O)NCC(O)CO)N=C(c2ccc(OCCCO)cc2)O[C@H]1c1ccccc1N=[N+]=[N-] (some centres undefined),-0.154 (inactive)
10,[N-]=[N+]=NCc1ccccc1[C@@H]1OC(c2ccc(OCCCO)cc2)=N[C@]1(Cc1ccccc1N=[N+]=[N-])C(=O)NCc1ccccc1,0.0734 (inactive)
11,O=C1OCC=C[C@H]2OC34C=CCN(c5ccc(Cl)cc5)C(=O)[C@H]3N(CCCCCCO)C(=O)[C@@H]4[C@@H]12 (some centres undefined),-0.583 (inactive)
12,CC(C)C[C@@H]1NC(=O)[C@H]2C[C@@H](C(=O)NCCCCCNC(=O)CS)[C@@H](c3cccc(OCCO)c3)N2C1=O,1.21 (inactive)
13,COC(=O)[C@@]1(Cc2ccccc2)[C@H]2c3cc(C(=O)N4CCCC4)n(Cc4ccc(C)o4)c3C[C@H]2CN1C(=O)c1ccccc1,-0.867 (inactive)
14,O=C1c2ccccc2[C@@]2(Cc3ccccc3N(Cc3ccccc3)C2=O)[C@H](c2ccc(CO)cc2)N1C1CCCCC1,-0.143 (inactive)
15,COc1ccccc1CN1C(=O)c2ccccc2[C@@H](C(=O)NCCN2CCOCC2)[C@@H]1c1ccc(CO)cc1,-0.65 (inactive)
16,COc1cccc(C(=O)O[C@H]2CC[C@]3(C)C4=C(CCC3C2(C)C)[C@]2(C)CC[C@H]([C@H](C)CCCC(C)C)[C@@]2(C)CC4)c1 (some centres undefined),0.0302 (inactive)
17,C[C@H]1NC(=O)[C@H](Cc2ccccc2)NC(=O)[C@@]23C(=O)N[C@@H](Cc4ccccc4)C2[C@H](C)[C@@]2(C)O[C@H]2C3/C=C/C/C=C\CNC1=O (some centres undefined),-1.42 (inactive)
18,CS(=O)(=O)CCOC(=O)C1=CC(CCCO)=CC(c2cccs2)N(Cc2cc3c(cc2Br)OCO3)C=C1C(=O)OCCS(C)(=O)=O (centres undefined),-1.1 (inactive)

# Biological target: NADPH oxidase 5 (Homo sapiens) (UniProt Q96PH1)
# Experiment: NOX5-dependent H2O2 signal modulators, primary screen, NOX inhibitor project, cell-based, HEK293-NOX5, Amplex Red fluorescence (AID 1161)
# Conditions: HEK293-NOX5, ionomycin, 45 min, higher = more signal
# Chain of NADPH oxidase 5 (Homo sapiens) (Q96PH1 whole entry, looked up): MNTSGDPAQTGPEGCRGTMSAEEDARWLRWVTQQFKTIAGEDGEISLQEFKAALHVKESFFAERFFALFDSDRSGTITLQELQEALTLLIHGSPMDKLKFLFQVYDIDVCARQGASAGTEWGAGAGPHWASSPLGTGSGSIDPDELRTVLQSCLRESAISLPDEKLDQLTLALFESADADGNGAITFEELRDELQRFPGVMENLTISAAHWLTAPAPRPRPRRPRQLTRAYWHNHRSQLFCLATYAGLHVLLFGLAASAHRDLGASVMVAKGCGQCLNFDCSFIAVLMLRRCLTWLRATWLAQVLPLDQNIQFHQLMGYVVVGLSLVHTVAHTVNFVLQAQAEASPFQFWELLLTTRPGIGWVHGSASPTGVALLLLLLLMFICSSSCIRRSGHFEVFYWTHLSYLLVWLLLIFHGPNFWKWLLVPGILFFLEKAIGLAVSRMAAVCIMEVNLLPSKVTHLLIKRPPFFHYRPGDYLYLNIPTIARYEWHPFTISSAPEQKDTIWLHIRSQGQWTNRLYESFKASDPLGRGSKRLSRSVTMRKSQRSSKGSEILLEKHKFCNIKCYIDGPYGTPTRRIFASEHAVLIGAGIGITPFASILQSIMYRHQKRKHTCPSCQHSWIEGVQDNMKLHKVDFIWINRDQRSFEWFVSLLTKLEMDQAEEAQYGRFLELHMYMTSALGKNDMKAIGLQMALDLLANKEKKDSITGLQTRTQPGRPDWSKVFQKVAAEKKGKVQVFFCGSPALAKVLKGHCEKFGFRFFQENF
row,Compound,z-score
1,CC1CC/C=C\[C@H]2OC34C=CCN(Cc5ccccc5)C(=O)[C@H]3N(CCCCCO)C(=O)[C@@H]4C2C(=O)O1 (some centres undefined),1.34
2,COCCOC(=O)N1C(=O)[C@@]2(c3cc(C#CCNC(N)=O)ccc31)[C@H](C(=O)N1CCc3cc(OC)c(OC)cc3C1)[C@H]1C(=O)O[C@H](c3ccccc3)[C@H](c3ccccc3)N1[C@@H]2c1ccc(OCCO)cc1,-0.0832
3,O=C1OCCC/C=C\[C@H]2OC34C=CCN(Cn5nnc6ccccc65)C(=O)[C@H]3N(CCCCCO)C(=O)[C@@H]4C12 (some centres undefined),1.15
4,O=C(O)[C@@]1(Cc2ccccc2)N=C(c2ccc(OCCCO)cc2)O[C@H]1c1ccccc1,1.33
5,Cc1ccc(S[C@]2(C(=O)NC3CC3)CC(=O)N(C3CCCCC3)[C@@H]2c2ccc(CO)cc2I)cc1,1.38
6,O=C/C=C/c1ccc2c(c1)OCO2,0.961
7,CC(C)(C)OC(=O)CC[C@@]1(C(=O)O)N=C(c2ccc(OCCCO)cc2)O[C@@H]1c1ccccc1N=[N+]=[N-],0.907
8,COCCOC(=O)N1C(=O)[C@@]2(c3cc(C#CCC(C(=O)OC)C(=O)OC)ccc31)[C@H](C(=O)N1CCN(c3ncccn3)CC1)[C@H]1C(=O)O[C@H](c3ccccc3)[C@H](c3ccccc3)N1[C@@H]2c1ccc(OCCO)cc1,0.897
9,COCCOC(=O)N1C(=O)[C@@]2(c3cc(C#CCC(C(=O)OC)C(=O)OC)ccc31)[C@H](c1ccc(O)cc1)N1[C@H](c3ccccc3)[C@H](c3ccccc3)OC(=O)[C@H]1[C@@H]2C(N)=O,1.14
10,C=CCOC(=O)[C@@H]1[C@H]2C(=O)O[C@H](c3ccccc3)[C@H](c3ccccc3)N2[C@H](c2ccc(OCCOC(=O)[C@@H]3C[C@@H]4C(=O)NCC(=O)N4[C@@H]3c3cccc(OCCO)c3)cc2)[C@@]12C(=O)Nc1ccc(I)cc12,1.37
11,C#CCN(C(/C=C/c1ccccc1)CO)C(C(=O)O)c1ccccc1 (centres undefined),-0.191
12,COC(=O)[C@@]1(Cc2ccc(F)cc2)[C@H]2c3cc(C(=O)N4CCCC4)n(Cc4cccc5ccccc45)c3C[C@H]2CN1C(=O)c1ccccc1,-0.666
13,CC(C)CNC(=O)[C@@H]1c2ccccc2C(=O)N(Cc2cc(C(F)(F)F)cc(C(F)(F)F)c2)[C@H]1c1ccc(CO)cc1,0.86
14,COc1cc2c(cc1OC)CN(C(=O)[C@@H]1[C@H]3C(=O)O[C@H](c4ccccc4)[C@H](c4ccccc4)N3[C@H](c3ccccc3OCCO)[C@@]13C(=O)Nc1ccc(C#CCNC(N)=O)cc13)CC2,-0.0555
15,COC(=O)c1ccc(C(O)C2C=CC3C(=O)N(c4ccccc4)C(=O)C3N2Nc2ccc(C#N)cc2)o1 (centres undefined),-2.23
16,CC(=O)NCCCC[C@@H]1NC(=O)[C@@H]2C[C@H](C(=O)NCCCCCCNC(=O)CS)[C@H](c3ccc(O)cc3)N2C1=O,-0.697
17,O=c1cccc(C=Cc2ccccc2)o1,-0.0341
18,COc1ccc([Si](C)(C)[C@@H]2[C@@H](CC(=O)N3CCC[C@H]3CO)O[C@]3(C(=O)N(C)c4c(Br)cc(C)cc43)[C@H]2C)cc1,3.69

row,Compound,z-score
1,CC(C)N1C(=O)[C@@]2(c3ccc([N+](=O)[O-])cc3)CC(=O)N(CC34CC5CC(CC(C5)C3)C4)[C@@H]2c2ccc(CO)cc21,0.607
2,COC(=O)[C@@]1(Cc2ccccc2)N=C(c2ccc(OCCCO)cc2)O[C@H]1c1ccccc1N=[N+]=[N-],-1.06
3,N#Cc1ccc(NN2C(C(O)c3ccc([N+](=O)[O-])cc3)C=CC3C(=O)N(c4ccccc4)C(=O)C32)cc1 (centres undefined),-3.56
4,[N-]=[N+]=Nc1ccccc1[C@@H]1OC(c2ccc(OCCCO)cc2)=N[C@]1(CCS(=O)(=O)c1ccccc1)C(=O)N1CCOCC1,1.47
5,O=C(O)[C@H]1C[C@H]2C(=O)NCC(=O)N2[C@H]1c1ccc(O)cc1,-0.575
6,O=c1cccc(CCc2ccccc2)o1,-0.339
7,CCN(CC)c1ccc(N2CC=CC34O[C@@H]5C=CCCOC(=O)C5[C@H]3C(=O)N(CCCCCO)[C@@H]4C2=O)cc1 (some centres undefined),0.895
8,COCCCNC(=O)[C@@]1(c2ccc([N+](=O)[O-])cc2)CC(=O)N(CC23CC4CC(CC(C4)C2)C3)[C@@H]1c1ccc(CO)cc1,-1.74
9,[N-]=[N+]=NCc1ccccc1C[C@]1(C(=O)NCC(O)CO)N=C(c2ccc(OCCCO)cc2)O[C@H]1c1ccccc1N=[N+]=[N-] (some centres undefined),-1.77
10,[N-]=[N+]=NCc1ccccc1[C@@H]1OC(c2ccc(OCCCO)cc2)=N[C@]1(Cc1ccccc1N=[N+]=[N-])C(=O)NCc1ccccc1,0.235
11,O=C1OCC=C[C@H]2OC34C=CCN(c5ccc(Cl)cc5)C(=O)[C@H]3N(CCCCCCO)C(=O)[C@@H]4[C@@H]12 (some centres undefined),1.96
12,CC(C)C[C@@H]1NC(=O)[C@H]2C[C@@H](C(=O)NCCCCCNC(=O)CS)[C@@H](c3cccc(OCCO)c3)N2C1=O,0.93
13,COC(=O)[C@@]1(Cc2ccccc2)[C@H]2c3cc(C(=O)N4CCCC4)n(Cc4ccc(C)o4)c3C[C@H]2CN1C(=O)c1ccccc1,-1.17
14,O=C1c2ccccc2[C@@]2(Cc3ccccc3N(Cc3ccccc3)C2=O)[C@H](c2ccc(CO)cc2)N1C1CCCCC1,-0.548
15,COc1ccccc1CN1C(=O)c2ccccc2[C@@H](C(=O)NCCN2CCOCC2)[C@@H]1c1ccc(CO)cc1,-2.47
16,COc1cccc(C(=O)O[C@H]2CC[C@]3(C)C4=C(CCC3C2(C)C)[C@]2(C)CC[C@H]([C@H](C)CCCC(C)C)[C@@]2(C)CC4)c1 (some centres undefined),0.689
17,C[C@H]1NC(=O)[C@H](Cc2ccccc2)NC(=O)[C@@]23C(=O)N[C@@H](Cc4ccccc4)C2[C@H](C)[C@@]2(C)O[C@H]2C3/C=C/C/C=C\CNC1=O (some centres undefined),-0.197
18,CS(=O)(=O)CCOC(=O)C1=CC(CCCO)=CC(c2cccs2)N(Cc2cc3c(cc2Br)OCO3)C=C1C(=O)OCCS(C)(=O)=O (centres undefined),-1.41
